Results reported in PubChem BioAssay (NCATS).
Records with an inconclusive call do not appear. Calls of active or inactive are those of the source. Calls come from the whole dose curve; as a rule, active = well fitted curve in the direction sought with a large enough effect; inconclusive = small, poorly fitted or top-dose-only effect, or another doubt; inactive = no such curve, though single readings can be large; an effect the other way counts as inactive or inconclusive.

Experiments:
[1] = target: Arylsulfatase A (Homo sapiens) (UniProt P15289); assay: qHTS screen for enhancers of Arylsulfatase A (ASA1): LOPAC Validation Assay (AID 720538)
Procedure, shortened: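 Read-out: fluorescence at Ex=525/Em=598 nm after 1N NaOH final stop. Patient fibroblasts carrying ASA-I179S had 48h compound exposure, then 14h room-temperature pNCS hydrolysis (0.5mM final) in lysis buffer. Signal increase = enhanced activity.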

[2] = qHTS for compounds that reverse cellular toxicity of Amyloid beta (A-beta) peptide in yeast: LOPAC Validation Assay (AID 720559)
Procedure, shortened: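 OD600 growth readout after 48 hr at 30 C; A-beta-toxic yeast plus pinned compounds in medium. Normalization: DMSO = negative, equimolar FeCl3 + clioquinol = positive.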

[3] = qHTS for Activators of Parkin Expression: LOPAC Validation Assay (NLuc Reporter) (AID 720572)
Procedure, shortened: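 Parkin promoter-driven FLuc/NLuc neuronal reporter cells; 24 h plating, 7-pt dose response, 24 h at 37 C/5% CO2; FLuc then NanoLuc reagent, 10 min each, luminescence; DMSO/positive control normalized.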

[4] = qHTS for Activators of Parkin Expression: LOPAC Validation Assay (FLuc Reporter) (AID 720573)
Procedure, shortened: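 FLuc luminescence read-out from a neuronal line expressing a Parkin-promoter-driven coincidence reporter. Cells treated 24 h at 37 C, 5% CO2 with compounds at 7 concentrations; signal increase normalized to DMSO and positive control.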

Measured: Potency

Chain of Arylsulfatase A (Homo sapiens) (P15289 whole entry, looked up): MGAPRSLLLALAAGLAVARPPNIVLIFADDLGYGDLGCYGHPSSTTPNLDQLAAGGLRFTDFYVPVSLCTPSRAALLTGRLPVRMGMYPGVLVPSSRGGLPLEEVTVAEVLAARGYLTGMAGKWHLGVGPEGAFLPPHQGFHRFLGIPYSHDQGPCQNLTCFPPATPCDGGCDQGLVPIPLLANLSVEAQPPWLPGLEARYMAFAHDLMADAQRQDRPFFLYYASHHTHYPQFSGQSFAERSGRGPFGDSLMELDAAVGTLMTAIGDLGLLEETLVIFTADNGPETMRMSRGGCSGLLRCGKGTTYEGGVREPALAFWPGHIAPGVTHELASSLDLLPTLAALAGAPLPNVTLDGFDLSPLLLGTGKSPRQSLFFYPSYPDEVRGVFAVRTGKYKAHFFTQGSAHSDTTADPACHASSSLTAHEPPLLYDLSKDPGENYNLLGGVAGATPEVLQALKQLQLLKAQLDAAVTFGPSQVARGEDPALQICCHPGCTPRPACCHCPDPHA

CC[C@H](NC(=O)c1c(C)c(-c2ccccc2)nc2ccccc12)c1ccccc1
inactive: all assays above

N[C@@H](Cc1ccc(F)cc1)C(=O)O
inactive: all assays above

Cn1cc(C(F)(F)F)nc1-c1ccc(OCC(O)CNCCOc2ccc(O)c(C(N)=O)c2)cc1 (configuration not stated)
inactive: all assays above

CC(=O)NCCc1c[nH]c2ccc(O)cc12
inactive: all assays above

Cc1nc(N=Nc2ccc(C(=O)O)cc2)c(COP(=O)(O)O)c(C=O)c1O
inactive: all assays above

Nc1ccc(N2C(=O)c3ccccc3C2=O)c(Cl)c1
inactive: all assays above

O=C(O)/C(=C/c1c(C(=O)O)[nH]c2cc(Cl)cc(Cl)c12)c1ccccc1
inactive: all assays above

c1ccc(C(NCCNC(c2ccccc2)c2ccccc2)c2ccccc2)cc1
inactive: all assays above

CSc1nc(N)c2ncn([C@@H]3O[C@H](COP(=O)(O)OP(=O)(O)O)C(O)[C@H]3O)c2n1 (some centres not stated)
inactive: all assays above

Clc1nccc2c1ccc1ccccc12
inactive: all assays above

C=C1C(=O)O[C@@H]2[C@H]3O[C@]3(C)CCC=C(C)CC[C@@H]12
inactive: all assays above

O=C(O)c1cc(=O)cc(C(=O)O)[nH]1
inactive: all assays above

OC[C@H]1O[C@@H](n2cnc3cncnc32)[C@H](O)[C@@H]1O
inactive: all assays above
